Drawing on PubChem BioAssay, this text covers inhibition for 17 compounds.

Molecules are shown by their SMILES. Values without a mark were called inactive. Activity calls are given as the source filed them. Rule as the data show it, unless noted: active = inhibition above about 44%; inactive = the rest.

The target of test [1] is Nuclear receptor coactivator 3 (Homo sapiens) (UniProt Q9Y6Q9). Kind of test: NCOA3 GAL4-fusion reporter inhibition – cell-based, luminescence, quadruplicate, confirmation (AID 588792;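 active = mean inhibition over 43.08%, the solvent-only control mean plus 3 SD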;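 also: 0% = DMSO treated cells and 100% = gossypol at 36 µM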). The note with it: HEK293 GAL4-SRC3 luciferase reporter, at 3.6 µM, stronger effect = higher value. For orientation: Reporter assays use an easily measured gene product as a stand-in for the process of interest.
Nuclear receptor coactivator 3 (Homo sapiens), sequence (Q9Y6Q9 whole entry, looked up, the tested form may be a part): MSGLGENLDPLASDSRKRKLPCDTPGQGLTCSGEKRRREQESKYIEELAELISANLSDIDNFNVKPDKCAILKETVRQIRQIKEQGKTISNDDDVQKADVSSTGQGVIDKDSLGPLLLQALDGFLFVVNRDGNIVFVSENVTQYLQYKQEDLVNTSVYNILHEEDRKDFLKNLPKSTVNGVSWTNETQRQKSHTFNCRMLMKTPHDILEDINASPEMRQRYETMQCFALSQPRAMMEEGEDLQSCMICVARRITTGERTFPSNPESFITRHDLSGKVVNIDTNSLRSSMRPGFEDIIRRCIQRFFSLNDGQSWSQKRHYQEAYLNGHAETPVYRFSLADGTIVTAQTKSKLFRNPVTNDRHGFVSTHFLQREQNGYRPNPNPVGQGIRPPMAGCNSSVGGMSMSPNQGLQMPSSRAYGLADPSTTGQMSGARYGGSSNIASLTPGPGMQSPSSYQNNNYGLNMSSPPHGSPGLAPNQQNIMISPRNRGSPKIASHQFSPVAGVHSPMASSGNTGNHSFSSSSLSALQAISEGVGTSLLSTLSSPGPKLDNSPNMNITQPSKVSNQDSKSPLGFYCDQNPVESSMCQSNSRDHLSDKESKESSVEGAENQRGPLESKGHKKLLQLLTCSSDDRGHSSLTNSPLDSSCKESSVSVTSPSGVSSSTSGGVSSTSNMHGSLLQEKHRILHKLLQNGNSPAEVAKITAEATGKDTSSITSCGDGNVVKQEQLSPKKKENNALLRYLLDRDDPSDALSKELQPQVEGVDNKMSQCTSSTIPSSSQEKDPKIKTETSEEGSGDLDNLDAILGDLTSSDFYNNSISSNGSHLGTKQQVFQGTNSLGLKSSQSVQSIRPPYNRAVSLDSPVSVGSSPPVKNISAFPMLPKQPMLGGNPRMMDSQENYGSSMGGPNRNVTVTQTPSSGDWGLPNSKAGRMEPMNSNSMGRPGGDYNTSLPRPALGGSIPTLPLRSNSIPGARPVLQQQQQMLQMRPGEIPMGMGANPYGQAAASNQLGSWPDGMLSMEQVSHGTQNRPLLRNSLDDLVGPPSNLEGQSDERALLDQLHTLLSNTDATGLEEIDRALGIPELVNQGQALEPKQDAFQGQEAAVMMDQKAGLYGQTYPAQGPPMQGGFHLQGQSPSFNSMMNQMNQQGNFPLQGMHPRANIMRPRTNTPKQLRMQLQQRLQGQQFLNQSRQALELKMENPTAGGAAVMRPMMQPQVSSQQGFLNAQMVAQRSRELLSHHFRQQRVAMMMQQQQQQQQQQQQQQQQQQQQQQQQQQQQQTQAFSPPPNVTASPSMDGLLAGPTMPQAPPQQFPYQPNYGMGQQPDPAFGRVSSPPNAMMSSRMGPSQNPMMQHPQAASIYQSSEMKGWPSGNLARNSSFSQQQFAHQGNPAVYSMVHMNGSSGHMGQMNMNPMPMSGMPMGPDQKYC

For test [2], the system named is transactivating tegument protein VP16 (Human herpesvirus 1), Gal4-VP16 luciferase reporter. Kind of test: repression of VP16-driven luciferase reporter – cell-based, luminescence, high throughput, counter-screen for SRC3 inhibitor project (AID 588794; in the data active = inhibition above about 30%). The following applies: mammalian cells, at 3.6 µM, stronger effect = higher value.
The target in test [3] is Nuclear receptor coactivator 1 (Homo sapiens) (UniProt Q15788). In words: NCOA1 GAL4-fusion reporter inhibition – cell-based, luminescence, quadruplicate, confirmation (AID 588820;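 active = mean inhibition above 46.68%, the untreated control wells mean plus 3 SD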;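 also: 0% = DMSO wells and 100% = gossypol 36 µM treated wells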). The note with it: HEK293 GAL4-SRC1 luciferase reporter, at 3.6 µM, stronger effect = higher value.
Nuclear receptor coactivator 1 (Homo sapiens), sequence (Q15788 whole entry, looked up, the tested form may be a part): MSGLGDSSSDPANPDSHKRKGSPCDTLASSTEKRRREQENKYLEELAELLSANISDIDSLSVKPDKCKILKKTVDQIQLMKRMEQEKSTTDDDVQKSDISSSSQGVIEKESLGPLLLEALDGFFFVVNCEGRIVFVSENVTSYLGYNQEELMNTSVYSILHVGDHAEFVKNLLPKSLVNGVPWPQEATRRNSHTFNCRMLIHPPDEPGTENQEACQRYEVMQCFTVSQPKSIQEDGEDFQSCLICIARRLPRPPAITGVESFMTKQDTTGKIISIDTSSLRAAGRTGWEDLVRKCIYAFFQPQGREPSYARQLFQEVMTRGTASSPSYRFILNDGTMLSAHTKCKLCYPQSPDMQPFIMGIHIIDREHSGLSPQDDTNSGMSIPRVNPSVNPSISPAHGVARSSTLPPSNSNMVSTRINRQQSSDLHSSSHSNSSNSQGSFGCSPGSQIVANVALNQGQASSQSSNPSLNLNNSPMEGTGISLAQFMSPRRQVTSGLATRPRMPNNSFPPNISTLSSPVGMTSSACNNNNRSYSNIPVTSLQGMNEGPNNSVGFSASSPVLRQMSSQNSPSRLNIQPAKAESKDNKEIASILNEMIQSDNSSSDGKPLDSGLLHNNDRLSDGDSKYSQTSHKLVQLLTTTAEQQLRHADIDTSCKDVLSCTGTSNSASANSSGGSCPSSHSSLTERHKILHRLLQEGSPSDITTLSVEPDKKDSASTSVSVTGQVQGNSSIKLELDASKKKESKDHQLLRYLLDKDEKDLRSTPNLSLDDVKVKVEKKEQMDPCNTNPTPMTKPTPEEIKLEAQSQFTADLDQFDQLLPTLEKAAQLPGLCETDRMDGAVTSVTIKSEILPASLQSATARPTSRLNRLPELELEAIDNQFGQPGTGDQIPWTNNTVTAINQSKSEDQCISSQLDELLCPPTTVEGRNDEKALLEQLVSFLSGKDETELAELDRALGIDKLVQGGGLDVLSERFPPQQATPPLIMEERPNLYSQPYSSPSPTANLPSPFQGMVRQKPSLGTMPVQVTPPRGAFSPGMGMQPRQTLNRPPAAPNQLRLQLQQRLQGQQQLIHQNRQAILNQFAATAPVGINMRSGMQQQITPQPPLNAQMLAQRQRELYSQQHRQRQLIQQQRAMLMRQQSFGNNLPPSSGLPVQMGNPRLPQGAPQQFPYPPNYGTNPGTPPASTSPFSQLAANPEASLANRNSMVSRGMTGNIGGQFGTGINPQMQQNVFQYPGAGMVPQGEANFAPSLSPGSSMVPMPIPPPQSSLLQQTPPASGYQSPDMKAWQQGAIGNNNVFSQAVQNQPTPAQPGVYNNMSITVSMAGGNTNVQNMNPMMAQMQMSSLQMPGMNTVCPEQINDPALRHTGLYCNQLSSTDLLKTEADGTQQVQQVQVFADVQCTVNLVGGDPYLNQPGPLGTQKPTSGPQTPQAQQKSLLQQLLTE
Test [4] is described as follows: repression of VP16-driven luciferase reporter – cell-based, luminescence, high throughput, counter-screen for SRC1 inhibitor project (AID 588824; in the data active = inhibition above about 25%). The following applies: cell-based VP16 transactivation luciferase luminescence; at 3.6 µM; stronger effect = higher value.
Test [5] is described as follows: StAR promoter reporter inhibitors, counter-screen for LRH-1 inverse agonist project, cell-based, luminescence, high throughput (AID 651611; in the data active = inhibition above about 28%). The following applies: StAR promoter luciferase reporter counterscreen, at 3.6 µM, stronger effect = higher value.
Test [6] addresses Nuclear receptor subfamily 5 group A member 2 (Homo sapiens) (UniProt O00482). Kind of test: NR5A2 activity suppression in reporter cells – cell-based, luminescence, confirmation (AID 651613; in the data active = inhibition above about 42%;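 also: HEK293T cells co-transfected with LRH-1 and StAR promoter luciferase reporter; 0% = vehicle wells and 100% = parental cells lacking receptor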). The following applies: cell-based LRH-1 luciferase reporter, inverse agonism; at 3.6 µM; stronger effect = higher value.
In test [7] the target is Steroidogenic factor 1 (Homo sapiens) (UniProt Q13285). In words: inverse agonism at SF1 nuclear receptor – cell-based, luminescence, high throughput, counter-screen for LRH-1 inverse agonist project (AID 651614).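 Also: cells cotransfected with StAR promoter reporter and SF1 expression vector; 0% = vehicle on cells with receptor and 100% = vehicle on cells lacking receptor.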 The note with it: cell-based SF1 luciferase reporter, at 3.6 µM, stronger effect = higher value.
Steroidogenic factor 1 (Homo sapiens), sequence (Q13285 whole entry, looked up, the tested form may be a part): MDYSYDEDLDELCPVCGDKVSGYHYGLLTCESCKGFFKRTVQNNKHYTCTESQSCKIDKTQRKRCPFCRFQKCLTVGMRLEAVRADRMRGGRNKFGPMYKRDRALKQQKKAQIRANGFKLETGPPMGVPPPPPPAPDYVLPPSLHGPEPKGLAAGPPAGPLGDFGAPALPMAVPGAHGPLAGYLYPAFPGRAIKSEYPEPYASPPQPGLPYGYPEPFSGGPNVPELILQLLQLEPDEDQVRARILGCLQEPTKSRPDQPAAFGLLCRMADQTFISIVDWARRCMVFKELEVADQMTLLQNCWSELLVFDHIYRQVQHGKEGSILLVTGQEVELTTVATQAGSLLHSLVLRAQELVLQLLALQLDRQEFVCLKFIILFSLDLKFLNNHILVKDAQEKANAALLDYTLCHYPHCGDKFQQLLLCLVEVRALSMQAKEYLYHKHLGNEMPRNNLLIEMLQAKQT
Test [8] in a line: compounds suppressing VP16-driven luciferase signal – cell-based, luminescence, high throughput, counter-screen for LRH-1 inverse agonist project (AID 651615; in the data active = inhibition above about 33%). The following applies: Gal4-VP16 luciferase reporter cells, at 3.6 µM, stronger effect = higher value.

Nuclear receptor subfamily 5 group A member 2 (Homo sapiens), sequence (O00482 whole entry, looked up): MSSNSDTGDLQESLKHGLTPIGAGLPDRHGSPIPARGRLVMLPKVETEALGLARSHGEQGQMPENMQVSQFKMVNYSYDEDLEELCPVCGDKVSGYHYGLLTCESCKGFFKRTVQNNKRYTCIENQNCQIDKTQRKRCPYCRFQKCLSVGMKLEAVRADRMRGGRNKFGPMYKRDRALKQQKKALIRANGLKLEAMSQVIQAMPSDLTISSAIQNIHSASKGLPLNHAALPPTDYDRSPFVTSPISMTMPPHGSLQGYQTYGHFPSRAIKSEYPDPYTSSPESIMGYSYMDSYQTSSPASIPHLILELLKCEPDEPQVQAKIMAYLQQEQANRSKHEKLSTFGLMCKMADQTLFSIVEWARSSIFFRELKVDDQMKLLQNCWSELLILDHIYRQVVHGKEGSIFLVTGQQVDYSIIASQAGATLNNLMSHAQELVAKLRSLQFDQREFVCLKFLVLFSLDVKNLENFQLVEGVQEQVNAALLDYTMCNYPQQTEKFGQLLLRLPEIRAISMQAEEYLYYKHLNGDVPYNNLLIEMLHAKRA

As for `O=C(Nc1ccc(N2CCN(C(=O)c3ccccc3)CC2)cc1)c1ccc2c(c1)OCO2`, the inhibition in test [1] was 36.9%; in test [2], 66.7% (active); in test [3] it was 37.4%; in test [4], 57.1% (active); in test [5], 50.2% (active); in test [6] it was 64% (active). Also, the inhibition in test [7] was 73.8% (active); in test [8], 70.5% (active).
For the compound `Nc1ncnc2c(C3OC(CO)C(O)C3O)c[nH]c12` (stereo unspecified), the inhibition in test [1] was 97.4% (active); in test [2] it was 96.5% (active); in test [3], 95.7% (active); in test [4] it was 96% (active); in test [5], 95.6% (active); in test [6] it was 111% (active). Moreover, the inhibition was 98.2% (active) in test [7] and 97.7% (active) in test [8].
As to `CCc1ccccc1Nc1nn2c(=O)c3ccc(C(=O)NCc4ccccn4)cc3nc2s1`, the inhibition in test [1] was 33.3%; in test [2], 61.3% (active); in test [3], 42%; in test [4], 59.9% (active); in test [5], 57.3% (active); in test [6], 67.3% (active). Moreover, the inhibition in test [7] is 76% (active); in test [8] it was 72% (active).
`Cc1ccc(-n2c(-c3ccc(Br)cc3)c[n+]3c2CCc2ccc4cccnc4c2-3)cc1`: the inhibition was 89.4% (active) in test [1]; 86.1% (active) in test [2]; 74.8% (active) in test [3]; 87.5% (active) in test [4]; 83.8% (active) in test [5]; 111% (active) in test [6]. Moreover, the inhibition in test [7] was 95.8% (active); in test [8] it was 96.3% (active).
Take `CN(Cc1ccccc1)C1=CC(=[N+]2CCCCC2)CC(C)(C)C1`: the inhibition in test [1] is 43.1% (active); in test [2], 73.6% (active); in test [3], 44.8%; in test [4], 75.8% (active); in test [5] it was 68% (active); in test [6], 108% (active). For the same compound, the inhibition in test [7] was 90.6% (active); in test [8] it was 91.1% (active).
Consider `CCN(CC)c1ccc2nc3ccccc3[n+](CC)c2c1`, for which the inhibition is 50.2% (active) in test [1]; 54.2% (active) in test [2]; 40.5% in test [3]; 59.6% (active) in test [4]; 69.4% (active) in test [5]; 88.3% (active) in test [6]. Further, the inhibition in test [7] was 80.2% (active); in test [8] it was 68.7% (active).
In the case of `NCCCNc1nc(N)c([N+](=O)[O-])c(NC2CCCCC2)n1`, the inhibition is 62.2% (active) in test [1]; 42.4% (active) in test [2]; 7.71% in test [3]; 27.1% (active) in test [4]; 84.7% (active) in test [5]; 98.5% (active) in test [6]. Further, the inhibition was 82.5% (active) in test [7] and 88.1% (active) in test [8].
For `COc1ccc2[nH]c3c(C)c4ccncc4c(C)c3c2c1`, the inhibition in test [1] is -29%; in test [2] it was 53.7% (active); in test [3], 24.4%; in test [4], 52.5% (active); in test [5], 60.9% (active); in test [6], 67.1% (active). Further, the inhibition in test [7] was 68.7% (active); in test [8] it was 72.1% (active).
Consider `COc1ccc(C(=O)Nc2nc3ccccc3s2)c(OC)c1`, for which the inhibition in test [1] is 92.8% (active); in test [2], 91.5% (active); in test [3], 84.7% (active); in test [4], 87.5% (active); in test [5], 93.4% (active); in test [6], 93.9% (active). For the same compound, the inhibition was 92.3% (active) in test [7] and 90.2% (active) in test [8].
Consider `N=c1c2c(n(Cc3ccc(Cl)cc3)c3c1CCC3)CCC2`, for which the inhibition in test [1] is 55.8% (active); in test [2], 68.7% (active); in test [3], 47.1% (active); in test [4], 61.9% (active); in test [5], 58.6% (active); in test [6] it was 105% (active). Further, the inhibition in test [7] is 85.1% (active); in test [8] it was 78.3% (active).
As to `Cn1nccc1C(=O)N/N=C/c1c(O)ccc2ccccc12`, the inhibition in test [1] was 73.9% (active); in test [2], 74.6% (active); in test [3] it was 72% (active); in test [4], 71% (active); in test [5] it was 82.4% (active); in test [6], 101% (active). The inhibition was 86.2% (active) in test [7] and 71.1% (active) in test [8].
Consider `CN(C)c1cc[n+](CC(=O)c2ccc(-c3ccccc3)cc2)cc1`, for which the inhibition is 35.6% in test [1]; 57.6% (active) in test [2]; 35% in test [3]; 66.5% (active) in test [4]; 43.8% (active) in test [5]; 82.3% (active) in test [6]. Moreover, the inhibition in test [7] was 71.8% (active); in test [8], 67.9% (active).
With `COc1ccc(CCNC(=O)c2nnn(-c3ccc4c(c3)OCCO4)c2N)cc1OC`, the inhibition in test [1] is 31.7%; in test [2], 2.53%; in test [3], 13.1%; in test [4], -6.95%; in test [5], 44.7% (active); in test [6], -26.3%. Moreover, the inhibition in test [7] was 29%; in test [8] it was -16.9%.
On to `O=C(O)C1CCCN1c1nc(-c2ccc(Cl)c(Cl)c2)cc(C(F)(F)F)n1` (stereo unspecified), for which the inhibition in test [1] was 53.8% (active); in test [2], 74.4% (active); in test [3], 48.3% (active); in test [4], 72.8% (active); in test [5], 74.5% (active); in test [6], 97.4% (active). For the same compound, the figures for the inhibition in test [7] and in test [8] were 91.4% (active) and 78.2% (active), respectively.
As for `O=C(NC(NC(=S)N1CCOCC1)C(Cl)(Cl)Cl)c1ccc(Cl)cc1` (stereo unspecified), the inhibition in test [1] was 30.4%; in test [2] it was 18.7%; in test [3] it was 23%; in test [4] it was 15%; in test [5], 47.4% (active); in test [6] it was 53.2% (active). Also, the inhibition was 50.2% (active) in test [7] and 20.3% in test [8].
As to `O=C1C(Nc2ccccc2)=C(N2CCCCC2)C(=O)c2ccccc21`, the inhibition in test [1] was 19.4%; in test [2], 39.6% (active); in test [3], 44.4%; in test [4], 35.9% (active); in test [5], -2.41%; in test [6], 22.5%. Moreover, the inhibition in test [7] is 6.41%; in test [8], 12.1%.
For the compound `CCCCC(=O)NC(c1ccccc1Cl)c1ccc2cccnc2c1O` (stereo unspecified), the inhibition was 26.3% in test [1]; 32.7% (active) in test [2]; 41% in test [3]; 50.9% (active) in test [4]; 74.1% (active) in test [5]; 76.5% (active) in test [6]. The inhibition was 80.8% (active) in test [7] and 74.4% (active) in test [8].

Broadly, the inhibition is the relative decrease from the control value, in per cent.
